Screening data as filed in PubChem.
A selection follows.
CYP2C9 activ: activators of human CYP2C9 | P11712 | 1.4% of 96,000 active | activation factor at 5 µM | recombinant CYP2C9, luciferin-H conversion, luminescence; stronger effect = higher value; factor 1 = untreated enzyme, 0 = blocked;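 active = activation factor of 2 or more for CYP2C9 at a 5 µM dose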;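 also: 0 = sulfaphenazole-blocked wells and 1 = vehicle-only wells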
Target sequence (P11712 whole entry, looked up): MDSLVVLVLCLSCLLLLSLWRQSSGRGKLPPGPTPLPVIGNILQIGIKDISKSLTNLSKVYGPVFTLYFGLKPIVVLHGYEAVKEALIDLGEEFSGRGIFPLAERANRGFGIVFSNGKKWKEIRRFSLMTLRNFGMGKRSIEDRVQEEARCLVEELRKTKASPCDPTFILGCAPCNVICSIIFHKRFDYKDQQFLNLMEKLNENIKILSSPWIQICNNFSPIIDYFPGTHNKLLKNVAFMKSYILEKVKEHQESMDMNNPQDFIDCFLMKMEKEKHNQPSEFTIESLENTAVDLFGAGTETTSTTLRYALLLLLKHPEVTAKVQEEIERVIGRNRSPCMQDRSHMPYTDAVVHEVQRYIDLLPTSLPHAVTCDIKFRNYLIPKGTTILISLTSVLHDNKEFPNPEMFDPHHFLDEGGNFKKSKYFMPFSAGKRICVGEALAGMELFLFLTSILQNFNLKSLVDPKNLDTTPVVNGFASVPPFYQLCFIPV
CYP2C9 inhib: human CYP2C9 inhibition; CYP2C9 Supersomes, luciferin-H conversion, luminescence; inhibition, % at 5 µM; P11712; 20% of 96,000 active;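 active = blocking of liver enzyme CYP2C9 beyond about 50% at 5 µM, limit read from the data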
CYP2C19 activ: increases human CYP2C19 enzyme activity | P33261 | recombinant CYP2C19, luciferin-H EGE luminescence; stronger effect = higher value; 0 = fully inhibited enzyme, 1 = untreated enzyme | activation factor at 5 µM | 96,000 tested, under 10 active | AID 1025;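 active = activation factor of at least 2 at 5 µM in the primary screen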;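 also: 0 = wells with 2.5 mM tranylcypromine and 1 = vehicle-only wells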
D1 mod: allosteric modulators of human D1 dopamine receptor; P21728; HEK293 D1, CRE-luciferase, dopamine EC30 potentiation; actives deviate in either direction; B-score at 10 µM; 5.9% of 58,000 active; AID 641;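 active = luminescence count or its row- and column-corrected plate score outside the 99.7% band of the plate's sample wells, on either side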
hDAT+cocaine: changed human dopamine transporter uptake under cocaine IC80; Q01959; LLC-PK1 hDAT cells, [14C]-dopamine uptake with cocaine IC80; actives deviate in either direction; B-score at 10 µM; 1.3% of 110,000 active;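 active = Z score or B-score, a plate-position-corrected score, falls beyond the plate's 99.7% confidence bounds, in either direction; inactive = both scores lie inside the 99.7% bounds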;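 also: scored against the spread of the other compound wells on the same plate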
CYP2C19 inhib: human CYP2C19 inhibition | P33261 | CYP2C19 Supersomes, luciferin-H EGE luminescence, 30 min | inhibition, % at 5 µM | 21% of 96,000 active;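 active = CYP2C19 inhibition above a set limit at 5 µM in the primary screen, cut at about 50% in these data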;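 also: plate controls were negative control wells for no effect and 2.5 mM tranylcypromine positive control for full effect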
Active calls of the source: *; · = no result given.

SMILES	CYP2C9 activ	CYP2C9 inhib	CYP2C19 activ	D1 mod	hDAT+cocaine	CYP2C19 inhib
O=C1C(Cl)=C(NCC2CCCO2)C(=O)N1CCc1ccccc1 (stereo not drawn)	0.3	66*	0.2	-0.021	0.29	82*
CC(=O)Nc1cccc(OCC(O)Cn2c(C)nc3ccccc32)c1 (stereo not drawn)	·	·	·	·	-0.39	·
O=C(CCNc1n[nH]c(=O)[nH]c1=O)N1CCOCC1	1.1	-14	1.1	·	-3.4*	-13
O=C(CCN1C(=O)c2ccccc2C1=O)Nc1ccccn1	1.2	-22	1.2	0.23	-0.0099	-16
O=C(CCc1ccc(S(=O)(=O)N2CCOCC2)cc1)Oc1ccccc1	0.8	22	0.9	-1.4	-0.31	5
CC(=O)c1ccc(NC(=O)C2CCN(S(=O)(=O)c3cccc4cccnc34)CC2)cc1	1.9	-86	1	-0.065	-0.99	4
O=C(O)c1ccccc1S	·	·	·	0.87	·	·
O=C(CN1CCN(CCO)CC1)Nc1ccccc1	·	·	·	·	-1.3	·
c1ccc(Cn2c(Sc3nnnn3-c3ccccc3)nnc2-c2ccccc2)cc1	0.7	28	0.8	0.058	0.61	18
Cc1cccc(C)c1Nc1nnc(SCc2cc([N+](=O)[O-])cc3c2OCOC3)s1	0.5	51*	1.1	·	-0.57	-5
CCN(CCNc1ccc(Cl)cc1[N+](=O)[O-])C(=O)c1cc([N+](=O)[O-])c(N(C)C)cc1OC	0.2	80*	0.2	·	-0.38	76*
Cc1ccc(C)c(OCCCCn2ccnc2)c1	0.1	93*	0	·	0.027	98*
Cc1occc1-c1nnc2sc(-c3ccc(-c4ccc(Cl)cc4)o3)nn12	·	·	·	-0.056	·	·
Cc1sc(-c2ccncc2)nc1OC(=O)c1ccccc1	0	96*	0	·	-0.24	99*
CC[N+](CC)(CC)C/C(N)=N/O	1	0	1	-0.36	1.2	4
CC(=O)c1cccc(N(CC(=O)Nc2cccnc2)S(C)(=O)=O)c1	1.2	-24	0.9	0.88	0.29	11
COCCCNC(=O)C1CCC(=O)N1Cc1ccccc1Cl (stereo not drawn)	0.9	9	0.9	-0.46	-0.3	6
CCOC(=O)C1CCCN(C(=O)CCc2ccccc2)C1 (stereo not drawn)	0.8	18	0.6	-0.022	0.54	36
O=C(N1CCCCC1)N1CCN(C(c2ccccc2)c2ccccc2)CC1	0.2	81*	0.4	·	0.58	57*
COC(=O)c1ccc2c(=O)sc(N3CCC(C(N)=O)CC3)nc2c1	0.8	25	0.9	0.56	-0.44	6
O=C(c1c(Cl)nc2sccn12)N(C(=O)c1c(Cl)nc2sccn12)c1ccc(Cl)cn1	0	100*	0	-0.028	1.6	100*
CCCc1nc(SCc2ccc(Cl)cc2Cl)n[nH]1	0.7	27	0.2	·	-0.0032	84*
Cc1cc2c(=O)n(CC(=O)N3CCN(c4ccccc4)CC3)cnc2s1	1.1	-13	1.1	0.0096	-0.78	-7
N#Cc1nc(-c2ccc(OCc3ccccc3)cc2)oc1NCc1cccnc1	0.8	22	0.9	0.0061	-0.14	10
O=C1CNC(=O)N1Cc1ccc(Br)cc1	0.8	17	0.6	·	-0.93	37
SMILES	CYP2C9 activ	CYP2C9 inhib	CYP2C19 activ	D1 mod	hDAT+cocaine	CYP2C19 inhib
O=C(NCCSc1ccccc1)c1ccccc1	0.5	45	0.2	-3.7	0.44	84*
O=C(Nc1nc(=O)c2ccccc2s1)c1ccc(Cl)cc1	0.6	39	0.4	·	-0.049	62*
COc1ccc(CNC(=O)C(c2ccc(C)o2)N(Cc2cccs2)C(=O)Cc2cccs2)cc1 (stereo not drawn)	·	·	·	·	1.1	·
CCOC(=O)c1c(C)[nH]c(C)c1C(=O)COC(=O)c1ccc(Cl)c(S(=O)(=O)NCc2ccccc2)c1	0.2	80*	0.2	·	-0.69	82*
O=C(CSc1nnc(CNC(=O)c2c(F)cccc2Cl)o1)c1ccccc1	·	·	·	1.4	1.3	·
CC1(C)CC2(CCO1)OC(=O)CC2C(=O)NCc1ccccc1 (stereo not drawn)	1	-4	0.9	-0.16	-0.44	9
Clc1ccccc1CSc1nc2ccncc2[nH]1	0.7	32	0	·	·	99*
Cc1ccc(-c2noc(CCCC(=O)N3CCOCC3)n2)cc1	0.9	5	0.8	-0.093	-0.25	18
CCC1CCCCN1Cc1nc2c(c(=O)n(C)c(=O)n2C)n1Cc1cccc2ccccc12 (stereo not drawn)	0.6	40	0.9	·	0.92	10
CCCC(=O)c1c[nH]c(C(=O)NCc2ccco2)c1	1	4	0.9	·	-0.74	11
COc1cccc(CN2C(=O)C3(C(C#N)=C(N)OC4=C3C(=O)CCC4)c3ccccc32)c1 (stereo not drawn)	0.3	66*	0.8	·	0.38	23
COc1cc(C2Sc3ccccc3NC3=C2C(=O)OC3)cc(OC)c1OC (stereo not drawn)	·	·	·	·	-0.53	·
C=CCS(=O)(=O)c1nc2ccccc2s1	1.3	-29	1	·	0.16	-1
CC1CCCN(c2nc3ccccc3nc2C(C#N)S(=O)(=O)c2ccccc2)C1 (stereo not drawn)	0.7	30	0.9	0.9	·	10
CCCOc1ccc(N2C(=O)CC(N3CCCC(C(=O)N4CCCC4)C3)C2=O)cc1 (stereo not drawn)	0.9	7	1	-0.43	0.33	-3
O=C1/C(=C/c2cccs2)N=C(c2cccs2)N1Nc1ccccc1	0.1	93*	1	·	1.3	3
CSc1ccccc1-n1nnnc1SCC(=O)Nc1ccccc1C	3.3*	-232	0.1	·	0.55	87*
COCCCNc1ncnc2sc3c(c12)CCC(C)C3 (stereo not drawn)	·	·	·	·	-0.049	·
Cc1cccnc1NC(=O)C12CCC(C)(C(=O)O1)C2(C)C (stereo not drawn)	0.8	24	0.9	·	-0.3	6
CN1C(=O)c2ccccc2N(C)C1c1cccs1 (stereo not drawn)	1	2	0.9	-1.2	-0.55	9
